# Reference: PubChem BioAssay (NCI)
# The panel holds about 83,000 compounds, 20% with a hit somewhere; the sample as a whole holds those more often.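 Note: values are percent growth. 100 is the growth of untreated cells, values between 100 and 0 indicate rising inhibition; between -100 and 0 indicates cell death.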 A number with no mark means an inactive call. Active and inactive are the calls of the source.
# Test system: U251 CNS
# Assay: NCI-60 one-dose screen, 48 h (100 = growth as untreated, 0 = no growth, -100 = all killed)
# Settings: 10 µM unless noted
# Protocol: Growth inhibition of the U251 human tumor cell line is measured as a screen for anti-cancer activity. Cells are grown in 96 well plates and exposed to the test compound for 48 hours. Compounds are tested at a single concentration, which is 10^-5 M for most compounds. The reported endpoint is percent growth (GI% or GIPRCNT), where numbers from 0 - 100% represent growth inhibition, and numbers from -100% - 0 represent cell death. For example, a value of 40 represents 60% growth inhibition. A value of 0 means no net growth occurred over the course of the experiment. A value of -40 indicates 40% of cells at the beginning of the experiment died by the end of the experiment. A value of -100 means all cells are dead at the end of the experiment.
# NCI-60 Human Tumor Cell Lines Screen was performed using the standard one-dose NCI protocol, which is described in more detail at https://dtp.cancer.gov/discovery_development/nci-60/default.htm.
# Compounds with GIPRCNT values below 10 were considered active. Activity score was based on GIPRCNT using the following formula: […]
# Score is 0 for GIPRCNT values of 100 or above, 50 for GIPRCNT values of 0, and 100 for GIPRCNT values of -100.
row,SMILES,growth
1,COC(=O)CCCCCCCCC1(C)C=CC(C(C)O)=CC1 (stereo not given),98.5%
2,CCCOc1nc(SCCC)nc2c1cnn2-c1ccccc1,107%
3,COc1ccc(/C(C)=N/NC(=O)CSc2nc3ccccc3c(=O)n2Cc2ccc(S(N)(=O)=O)cc2)c(OC)c1,103%
4,C=CCn1c(SCC(=O)Nc2ccc(C(=O)/C=C/c3cc(OC)c(OC)c(OC)c3)cc2)nnc1-c1cc(OC)c(OC)c(OC)c1,2.63% (active)
5,O=C(Nc1nc(-c2ccccc2Cl)cs1)c1cc(-c2ccccc2)nc2ccc(Cl)cc12,62.5%
6,COc1cc(OC)c(/C=C/C(=O)c2ccc(Nc3ncnc4ccccc34)cc2)c(OC)c1,-9.02% (active)
7,COc1ccc(C(=O)c2cc3c(N)c(C(=O)Nc4cccc(OC)c4)sc3nc2C)cc1,15.1%
8,Clc1ccc(N2N=C(c3cccc(Nc4ccncc4)c3)CC2c2ccc(Br)cc2)cc1 (stereo not given),-41.5% (active)
9,O=C(c1ccccc1)N1N=C(c2ccc(-n3ccc(C(F)(F)F)n3)cc2)CC1c1ccc[nH]1 (stereo not given),86%
10,COc1cc2nc(-c3ccc(C(F)(F)F)cc3)cc(OCCCN3CCCCC3)c2cc1OC,49.6%
11,O=C(NCCc1ccccn1)OCc1nc2nc(Cl)nc(N3CCOCC3)c2[nH]1,16.3%
12,Nc1ccccc1NC(=O)c1ccc(CN2CCC/C(=C\c3cccc(Cl)c3)C2=O)cc1,13.7%
13,CC(=O)OCCCCCNc1ccccc1,100%
14,CCOC(=O)Oc1c(OC)cc(C(=O)O[C@@H]2C[C@@H]3CN4CCc5c([nH]c6cc(OC)ccc56)[C@H]4C[C@@H]3[C@H](C(=O)OC)[C@H]2OC)cc1OC,49.4%
15,COc1cc(-c2nc3occn3c2-c2ccnc(NCCNS(=O)(=O)c3ccc(Cl)cc3)n2)ccc1F,90%
16,COc1ccc(/C=N/C2=C(C#N)C(c3ccccc3[N+](=O)[O-])c3ccc4ccccc4c3O2)cc1 (stereo not given),101%
17,Cc1ccccc1C(c1ccccc1)c1ccccc1C,99.3%
18,O=C(/C=C/c1ccc[nH]1)c1ccc(-n2ccc(C(F)(F)F)n2)cc1,20%
19,Fc1ccc2nc3c(cc2c1)CSc1nnc(-c2ccc[nH]c2=S)n1N3,107%
20,NC(=O)c1cccc(-n2ccc3cc(NC(=O)Nc4cc(C(F)(F)F)cc(C(F)(F)F)c4)ccc32)n1,36.7%

row,SMILES,growth
1,COc1ccc(Cc2nc3cc(OC)c(OC)cc3c(=O)[nH]2)cc1,77.8%
2,CCCN=C(N)c1ccc(NC(=O)c2ccc(C(=O)Nc3ccc(C(N)=NCCC)cc3)cc2)cc1,107%
3,COc1nccnn1,100%
4,CC(C)Cc1ccc(C(C)C(=O)NCc2ccc(Cn3c(=O)sn(-c4ccc(Cl)cc4)c3=O)cc2)cc1 (stereo not given),65.5%
5,O=c1[nH]c2c(s1)CCCC2CN1CCCCC1 (stereo not given),102%
6,O=C(Nc1ccccc1)Oc1ccccc1-c1ccccc1,95.2%
7,C=C1C(=O)O[C@H]2[C@H]1CC/C(CNC(=O)/C=C/c1ccc(Br)cc1)=C\CC[C@@]1(C)O[C@@H]21,-28.3% (active)
8,O=S(=O)(NCCNc1nccc(-c2c(-c3ccc(F)c(O)c3)nc3occn23)n1)c1ccccc1,60.4%
9,CN1C2CCC1CN(c1cnc(C(=O)Nc3cc(F)cc4cccnc34)cn1)C2,64%
10,COc1cccc2cc(-c3cc4ccccc4[nH]3)/c(=N/C(=S)Nc3ccc(C)cc3)oc12,74.9%
11,C#CCNC(=O)[C@H](Cc1ccccc1)NC(=O)[C@]12CC[C@@H](C(=C)C)[C@@H]1[C@H]1CC[C@@H]3[C@@]4(C)Cc5c([nH]c6ccccc56)C(C)(C)[C@@H]4CC[C@@]3(C)[C@]1(C)CC2,91.8%
12,CCc1c(Nc2ccc(C)cc2)nc(N)[nH]c1=O,101%
13,O=C(Nc1ccc(F)cc1)c1c(NC(=O)C(F)(F)F)sc2c1CCCCC2,6.02% (active)
14,COc1ccc(C2CC(n3nnnc3-c3ccccc3)=NN2)cc1 (stereo not given),83.9%
15,CCN1C(=O)N(CC)C2C1NN=c1s/c(=C3\C(=O)Nc4ccccc43)c(=O)n12 (stereo not given),31.4%
16,CCC(C)N(CCNc1cc(OC)cc2cccnc12)CCC(C)C (stereo not given),84%
17,Fc1ccc(C2CC(c3cccc(Nc4ccncc4)c3)=NN2c2ccc(Cl)cc2)cc1 (stereo not given),8.99% (active)
18,COc1ccc(/C=N/NC(=O)c2cccc3cc[nH]c23)cc1O,26.6%
19,COc1ccc(-c2nn(Cc3ccccc3)c3c2-c2oncc2CC3)cc1OC,93.1%
20,CCC1(CC)NC(=O)c2c(c3ccc(Cl)c(Cl)c3n2C)C1C#N (stereo not given),96.1%
